High-throughput results as filed in PubChem BioAssay.
Hits are enriched below; roughly 2.2% of the tested compounds scored in any of these assays.
TDP43 rescue – TDP-43 toxicity inhibition in yeast; actives 1.8% (n = 410,000); Potency, µM (highest dose often 46.1 µM), usual class: activators; TDP-43 expressing yeast growth rescue, BacTiter-Glo, 24 h; also: nearly all actives have a fitted effect of over 50% in size
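Readout is BacTiter-Glo luminescence of cell growth, so inhibitors register as activators. TDP-43-expressing yeast at OD600=0.02 in galactose medium, after raffinose pregrowth to mid-log, were incubated with compound for 24 hr at 30 deg C.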
aSyn rescue – alpha-synuclein toxicity inhibition in yeast | Yeast expressing alpha-synuclein, growth rescue, BacTiter-Glo, 24 h | Potency, µM (doses to about 46.1 µM), actives largely listed as activators | actives 0.14% (n = 370,000); also: nearly all actives have a fitted effect of over 65% in size
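Galactose-induced alpha-syn yeast (OD600=0.02, raffinose-pregrown) + pinned cpd, 24 hr, 30 deg C; growth by BacTiter-Glo luminescence. Growth restoration scores as activation.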
Mito fusion yeast – inhibitors of mitochondrial division or activators of mitochondrial fusion | S. cerevisiae fusion-defective mutant growth rescue, CellTiterGlo 48 h | Potency, µM (series often up to 46.1 µM), actives largely listed as activators | actives 0.23% (n = 320,000) | AID 485298; also: nearly all actives have a fitted effect of over 45% in size
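Compounds are tested for their ability to restore growth of mitochondrial fusion-defective yeast strains at non-permissive 37C in YPEG medium over 48 hours. Viability is quantified by luciferase luminescence.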
FUS suppressor – FUS proteinopathy suppression in yeast. S. cerevisiae FUS-expressing, growth rescue, OD600, 24 h. Potency, µM (highest dose often 76.6 µM), usual class: activators. actives 0.24% (n = 390,000). AID 1347120; also: nearly all actives have a fitted effect of over 55% in size
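FUS-expressing yeast, raffinose-pregrown, induced in 2% galactose minimal medium at OD 0.005; compounds in a dilution series, 24hr at 30C. Growth restoration read as absorbance at 600 nm. CP55940 positive control, DMSO negative.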
Abeta rescue – restores growth of yeast expressing A-beta42 peptide. Potency, µM (top dose mostly 46.1 µM), actives largely listed as activators. yeast expressing A-beta42, growth rescue, OD600, 48 h; response scale: 0% DMSO, 100% iron-clioquinol control. actives 0.063% (n = 410,000); also: nearly all actives have a fitted effect of over 55% in size
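Growth rescue measured by 600 nm absorbance after 48 h yeast culture at 30 C with compound. Values normalized between DMSO and an equimolar ferric chloride plus clioquinol control.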
Hits are given with their value; 0 = inactive; ? = inconclusive; - = no result given; ! = not confirmed by another sample. Calls follow the shape of the dose curve; as a rule, active = well fitted curve in the direction sought with a large enough effect; inconclusive = small, poorly fitted or top-dose-only effect, or another doubt; inactive = no such curve, though single readings can be large; an effect the other way counts as inactive or inconclusive.

SMILES	TDP43 rescue	aSyn rescue	Mito fusion yeast	FUS suppressor	Abeta rescue
CCn1c(=O)n(CC(=O)N2CCOCC2)c(=O)c2ccccc21	-	-	-	0	-
N/C(=N\OC(=O)c1ccc(Br)o1)c1ccccn1	14µM	0	0	0	0
O=c1ccc(-c2ccccc2)nn1Cc1ccc(F)cc1Cl	32µM!	0	?	0	0
Cc1ccc(Cn2c(C(CO)Nc3nc(-c4ccc(Cl)c([N+](=O)[O-])c4)cs3)nc3ccccc32)cc1 (stereo not given)	25µM	?	-	?	0
Cc1ccc2occ(CC(=O)Nc3ccc(Cl)c(C(F)(F)F)c3)c2c1	0	-	-	0	0
COc1nccnc1NS(=O)(=O)c1ccc(NC(=O)c2ccc(F)cc2)cc1	0	0	0	0	0
Cc1ccc(NC(=O)CCSc2nnnn2-c2ccc3c(c2)OCO3)cc1C	18µM	0	0	0	0
NC(=O)C1CCN(C(=S)c2ccc(-c3ccc(Br)cc3)o2)CC1	0	0	0	0	0
CCSc1nnc(NC(=O)c2ccccc2C)s1	11µM	0	?	0	0
CS(=O)(=O)c1ccc(NC(=O)COc2ccccc2C(=O)Nc2ccccc2)cc1	-	0	-	-	-
COc1ccccc1-c1nn2c(C3COc4ccccc4O3)nnc2s1 (stereo not given)	10µM	-	0	0	0
COc1ccc(CNC(=O)c2sc3nc[nH]c(=O)c3c2C)cc1	0	-	-	0	0
Cc1ccnc(Nc2nc(-c3c(C)nc4sccn34)cs2)c1	7.08µM	-	0	0	0
C[C@H]1C2CC(OC(=O)Nc3cccc(C(F)(F)F)c3)C(C2)[C@H]2CCCCN21 (stereo not given in full)	-	-	-	0	-
O=C(O)/C=C/c1ccc([N+](=O)[O-])o1	10µM	0	0	0	0
CCCn1nc(NC(=O)c2cccs2)c2cc3cccc(C)c3nc21	0	0	0	0	0
CCCC[n+]1c(/C=C/c2ccc(N(C)C)cc2)sc2ccccc21	-	0	-	-	-
CC(=O)Nc1cccc(-c2nnc(SCC(=O)c3cc([N+](=O)[O-])ccc3Cl)o2)c1	0	0	-	12.6µM	0
Cc1ccc(Cl)cc1N(C)C(=O)c1sc2nc3n(c(=O)c2c1C)CCCC3	20µM	-	-	0	0
O=[N+]([O-])c1ccc(O/N=[N+](\[O-])N2CCCC2)c([N+](=O)[O-])c1	-	0	-	-	-
C#CCOCCOCCOCCNc1nc(N2CCN(C(=O)CCCCCCCCCCNC(=O)[C@H](CCCCN)n3cc(CCO)nn3)CC2)nc(N2CCN(C(=O)CCCCCCCCCCNC(=O)[C@@H]([C@H](C)O)n3cc(C)nn3)CC2)n1	0	0	0	?	0
Cc1ccc(Nc2c3c(nc4nncn24)CCC3)cc1	15.8µM	-	-	0	0
Cc1ccc(C(=O)O/N=C(\N)c2ccccn2)cc1C	10µM	0	0	0	0
COc1cccc(NC(=O)CN(c2cccc(C(F)(F)F)c2)S(C)(=O)=O)c1	0	0	0	0	0
O=C1CN(C(=O)COc2ccc(Cl)cc2Cl)C(c2ccccc2)c2cc(F)ccc2N1 (stereo not given)	0	-	-	32µM	0
SMILES	TDP43 rescue	aSyn rescue	Mito fusion yeast	FUS suppressor	Abeta rescue
CC1COC(=O)C(NNc2ccc(Cl)c(Cl)c2)=N1 (stereo not given)	3.5µM	0	0	0	0
COc1ccc(NC(=O)COC(=O)/C=C/C(=O)OCC(=O)Nc2ccc(OC)c(Cl)c2)cc1Cl	0	0	0	-	0
c1ccc(Nc2scc(-c3ccccc3)[n+]2Cc2ccco2)cc1	20µM	0	0	0	0
CCc1cc(=O)oc2cc3oc(C)c(C)c3cc12	3.5µM	0	0	0	0
Oc1ccccc1C1N=C(c2ccccc2)NC(c2ccccc2)=N1	0	0	0	0	0
CS(=O)(=O)N1CCN(/[N+]([O-])=N/Oc2ccc([N+](=O)[O-])cc2[N+](=O)[O-])CC1 (tested in a mixture with another compound)	-	0	-	-	-
CC(=O)Nc1ccc(C(=O)CSc2nnc3ccc4ccccc4n23)cc1	0	-	-	0	0
COc1ccc(-c2csc(Nc3cc(C)ccn3)n2)cc1OC	14.1µM	0	0	0	0
CCCNc1c(NS(=O)(=O)c2ccc(Br)cc2)c(=O)oc2ccccc12	0	0	8.91µM	0	0
COc1ccc(CNC(=O)COc2ccc(C(=O)c3ccc(F)cc3)cc2)cc1	0	0	0	0	0
Cc1cccc(NC(=S)NC(=O)CCc2ccccc2)c1C	0	0	0	0	?
O=C(CSc1ncc(-c2ccccc2)[nH]1)Nc1ccccc1	0	0	0	0	0
COc1ccc(-c2nnc3c4ccccc4c(-c4ccccc4)nn23)cc1	0	-	-	0	0
CC(C)C1C(=O)N(Cc2cn(CCC3OCCO3)nn2)CCS(=O)(=O)N1Cc1ccc(-c2ccccc2)cc1 (stereo not given)	?	0	-	?	0
CC(=O)c1cccc(NC(=S)NC(=O)c2cncc(Br)c2)c1	0	0	0	?	0
Cc1cccc(-c2csc(N)c2C(=O)OC(C)C)c1	13µM	0	0	0	0
CCCCNC(=O)CSc1nc2nc(C)c(Cc3c(F)cccc3Cl)c(C)n2n1	0	-	-	0	0
CCCCc1ccc(Nc2ncnc3nc[nH]c23)cc1	15.8µM	0	0	0	0
CN[C@H]1C[C@H]2c3[nH]c4cccc(-c5ccc6c(c5)OCO6)c4c3CCN2C[C@H]1[C@H](C)O	-	-	-	0	-
COc1ccc(CNC(=O)CN=C2NC(=O)C(c3ccccc3)(c3ccccc3)N2)cc1	0	0	0	0	0
COc1ccc(CNC(=O)C[C@H]2C[C@H](C(=O)N3CCOCC3)[C@@]3(C)c4[nH]c5ccc(Cl)cc5c4CCN3C2=O)cc1OC	0	0	-	0	0
COc1ccc(N/C(C)=C/C(=S)Nc2ccccc2)cc1	12.6µM	0	0	0	0
CC(Oc1cccc(Cl)c1)C(=O)Nc1ccc([N+](=O)[O-])cn1 (stereo not given)	13µM	0	0	-	0
Cc1occc1-c1nnc(SCC(=O)Nc2ccccn2)n1-c1ccccc1	-	-	-	0	-
CCC(=O)Nc1nnc(S(=O)(=O)N2CCCCCC2)s1	0	0	0	0	0
SMILES	TDP43 rescue	aSyn rescue	Mito fusion yeast	FUS suppressor	Abeta rescue
Cc1c(Cc2ccccc2)sc(NC(=O)c2ccco2)c1C(N)=O	0	0	0	0	0
Nc1nonc1-n1nnc(C(=O)N/N=C/c2ccccc2Cl)c1COc1ccc(F)cc1	0	0	0	0	0
Cc1ccc(C2(c3ccc(C)cc3)NC(=O)N(CC(N)=O)C2=O)cc1	0	0	0	0	0
CC1(C(=O)NCc2cccc3ccccc23)CCN1Cc1cccc2c1OCO2 (stereo not given)	0	0	-	0	0
CCn1c2ccccc2c2cc(C=NNC(=O)CSc3nc4ccccc4c(=O)n3-c3ccccc3)ccc21	-	-	-	0	-
CCc1nc2ccc(C(=O)Nc3cc(-c4ccccc4)ccc3OC)cn2c1N(C)CCC(C)C	0	0	-	?	0
O=[N+]([O-])c1cccc(N/N=C/c2cc([N+](=O)[O-])ccc2O)c1	0	0	0	0	0
CCCCOc1ccc(C(=O)Oc2cc(C)[nH]c(=O)c2[N+](=O)[O-])cc1	17.8µM	0	0	0	0
COc1ccc(N/C(C)=C/C(=O)c2ccccc2)cc1	0	0	0	-	0
C=C1CCN(Cc2ccccc2)S(=O)(=O)c2ccccc21	0	22µM	0	0	0
COc1ccc(S(=O)(=O)Nc2cc(C)on2)cc1	0	0	0	0	0
N/C(=N\OC(=O)c1ccc(Cl)cc1)c1ccc(Cl)cc1	7.9µM	0	?	0	0
